PubChem BioAssay (NCI)
This is part of a sample that, as a whole, favours compounds with a hit. Of some 79,000 tested, about 15% had one in any assay. Values without a mark were called inactive. Calls of active or inactive are those of the source. Cut-off read from the data, not from the text of the source: active = growth inhibition above about 70%; inactive = the rest.

Experiments:
[1] = NCI Yeast Anticancer Drug Screen. Data for the rad50 strain (AID 155);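 note: 0% = growth of vehicle-only cultures of the same strain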; conditions: S. cerevisiae rad50 strain growth inhibition, active compounds read high
In short: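 Inhibition values express reduced yeast growth in compound-treated cultures relative to vehicle-treated controls.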

[2] = NCI Yeast Anticancer Drug Screen. Data for the mec2-1 strain (AID 157); conditions: S. cerevisiae mec2-1 strain, active compounds read high
In short: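 mec2-1 yeast strain, carrying an alteration in DNA damage repair or cell cycle control, was exposed to compounds; growth inhibition was measured relative to vehicle-treated controls.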

[3] = NCI Yeast Anticancer Drug Screen. Data for the sgs1 mgt1 strain (AID 161);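 note: 0% = growth of cultures given vehicle only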; conditions: S. cerevisiae sgs1 mgt1 strain, active compounds read high
In short: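 Compounds are added to genetically altered yeast, and growth is compared with cultures given vehicle alone to give percent inhibition.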

[4] = NCI Yeast Anticancer Drug Screen. Data for the cln2 rad14 strain (AID 165);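 note: 0% = growth equal to vehicle treated cultures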; conditions: S. cerevisiae cln2 rad14 strain, active compounds read high
In short: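 Yeast carrying cln2 and rad14 alterations (cell cycle control and DNA damage repair) were exposed to compounds. Growth inhibition was measured against vehicle-treated controls.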

[5] = NCI Yeast Anticancer Drug Screen. Data for the bub3 strain (AID 167); conditions: S. cerevisiae bub3 mutant strain, active compounds read high
In short: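 Steps: expose the mutant yeast strain to compound; grow alongside vehicle-treated cultures; measure growth; express inhibition against the vehicle cultures.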

[6] = NCI Yeast Anticancer Drug Screen. Data for the mlh1 rad18 strain (AID 175); conditions: S. cerevisiae mlh1 rad18 strain growth inhibition, active compounds read high
In short: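 Growth inhibition of the yeast strain was measured after compound exposure and expressed relative to vehicle-treated controls. The strain carries defined defects in DNA damage repair.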

[7] = at 5.0 µM (retest, dose inferred, filed as 0.5)
[8] = at 50.0 µM (retest, dose inferred, filed as 5.0)

SMILES | growth inhibition [1, 7] | growth inhibition [1, 8] | growth inhibition ([1]; at 50.0 µM) | growth inhibition [2, 7] | growth inhibition [2, 8] | growth inhibition ([2]; at 50.0 µM) | growth inhibition [3, 7] | growth inhibition [3, 8] | growth inhibition ([3]; at 50.0 µM) | growth inhibition [4, 7] | growth inhibition [4, 8] | growth inhibition ([4]; at 50.0 µM) | growth inhibition [5, 7] | growth inhibition [5, 8] | growth inhibition ([5]; at 50.0 µM) | growth inhibition [6, 7] | growth inhibition [6, 8] | growth inhibition ([6]; at 50.0 µM)
COc1ccc(CCN2CC(=O)N3CSCC3C2=O)cc1OC (stereo not given) | 6% | 24% | 66.7% | 5% | 16% | 7.05% | 9% | 27% | 34.8% | 4% | 27% | 25.4% | 3% | 28% | 21.8% | -1% | 14% | 37.2%
O=C(O)CCCCCCC(=O)CCl | 30% | 74% (active) | 72% (active) | 22% | 82% (active) | 83.5% (active) | 24% | 74% (active) | 66.2% | 25% | 38% | 23.9% | 30% | 78% (active) | 58.4% | 19% | 86% (active) | 72.9% (active)
Cc1cn(C2OC(CO)C(O)C(O)C2N)c(=O)[nH]c1=O (stereo not given) | 0% | -2% | 86.5% (active) | 3% | 10% | 70.3% (active) | 1% | 8% | 56.5% | -4% | 0% | 61.6% | -8% | -13% | 93.9% (active) | -4% | -3% | 92.5% (active)
CCOC(=O)C(C#N)NC(C)=O (stereo not given) | 3% | 1% | 68% | 0% | 1% | 49.3% | 0% | 1% | 75.4% (active) | -1% | 0% | 3.05% | 0% | -5% | 69% | 3% | 3% | 57.8%
CCOP(=O)(OCC)C(=C1C=C(C(C)(C)C)C(=O)C(C(C)(C)C)=C1)P(=O)(OCC)OCC | 2% | 97% (active) | 98.2% (active) | -15% | 99% (active) | 96.8% (active) | 0% | 89% (active) | 98.8% (active) | -4% | 99% (active) | 97.2% (active) | 5% | 99% (active) | 97.2% (active) | -12% | 98% (active) | 96.8% (active)
C/C(=C/C(=O)N1c2ccccc2CC1c1c[nH]c2ccccc12)C(=O)O (stereo not given) | -1% | 39% | 62.1% | -8% | 5% | -2.65% | -3% | 33% | 46.9% | -79% | 8% | -0.65% | -4% | 20% | 17.1% | -2% | 15% | 40.9%
Clc1ccccc1CCc1cc(-c2ccccc2)n[nH]1 | -14% | 97% (active) | 96.8% (active) | -26% | 98% (active) | 94.7% (active) | -6% | 97% (active) | 95.6% (active) | -13% | 97% (active) | 88.9% (active) | 16% | 97% (active) | 93.2% (active) | -4% | 97% (active) | 97.7% (active)
CC(C)(CN1CCCCC1)C(/C=C/c1ccc(Cl)c(Cl)c1)=N\NC(=O)N/N=C(/C=C/c1ccc(Cl)c(Cl)c1)C(C)(C)CN1CCCCC1 | 42% | 98% (active) | 90.5% (active) | 29% | 99% (active) | 93.3% (active) | 41% | 99% (active) | 92.8% (active) | 31% | 98% (active) | 91.2% (active) | 39% | 67% | 91.8% (active) | 56% | 99% (active) | 90% (active)
Cc1ccc(S(=O)(=O)C2C=CC=CC=C2)cc1 | -156% | 84% (active) | 76.8% (active) | -51% | 54% | 86% (active) | -64% | 77% (active) | 14.7% | -62% | 42% | 52% | -71% | 66% | 71% (active) | -140% | 87% (active) | 82% (active)
CS(=O)(=O)OCCN(CCOS(C)(=O)=O)c1ccc(C=Nc2cc(Cl)c(O)c(Cl)c2)c(Cl)c1 | -1% | 28% | 46.6% | 42% | 4% | -5% | -1% | 32% | 38.5% | 0% | 3% | -23.1% | -1% | -1% | 1.25% | 9% | 57% | 86% (active)
